Assay outcomes as filed in PubChem.
A selection: hits, their analogues and other compounds. The true share with any hit is near 11%.
Sfp PPTase inh: blocks B. subtilis Sfp PPTase activity | Q9F4F7 | Biochemical Sfp PPTase activity, qHTS | Potency, µM, inactives show largest response in the series, negative = inhibition, hits mostly inhibitors | hit rate 3.5% among 310,000 | AID 1490;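 further: the enzyme is Sfp with the accession as filed and its product quenches rhodamine fluorescence; potency means the concentration at half of the fitted maximal effect; 0% = enzyme reaction without inhibitor and -100% = no enzyme wells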
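Reaction rates are the 30-min fluorescence difference (ex 525, em 598 nm) in wells containing 15 nM Sfp, 5 uM rhodamine-CoA and 12.5 uM BHQ-2-YbbR at pH 7.6 with 10 mM MgCl2.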
Tau fluor cs: counter-screen for tau fibril formation inhibitors. Potency, µM (titrated, usually from 57.7 µM), for inactives: at the highest dose activity change, negative = decrease. hit rate 0.93% among 280,000. tau K18 P301L Alexa594 fluorescence, heparin fibrillization; further: potency means the concentration at half of the fitted maximal effect; nearly all actives have a fitted effect of over 55% in size
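Human K18 P301L tau (15 uM unlabeled plus 0.24 uM Alexa 594-labeled, final) in 100 mM sodium acetate pH 7 was mixed with compound and 20 uM heparin and incubated 6 hr at 37 C.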
Tau fibril FP: blocks human tau fibril formation measured by polarization; Potency, µM (doses to about 57.7 µM), for inactives: top-dose activity, negative = inhibition, hits mostly inhibitors; hit rate 0.39% among 280,000; P10636; K18 P301L tau heparin fibrillization, Alexa594 FP, 6 h; further: potency means the concentration at half of the fitted maximal effect; nearly all actives have a fitted effect of over 55% in size
Target sequence (P10636 561-689 P618L limits assumed): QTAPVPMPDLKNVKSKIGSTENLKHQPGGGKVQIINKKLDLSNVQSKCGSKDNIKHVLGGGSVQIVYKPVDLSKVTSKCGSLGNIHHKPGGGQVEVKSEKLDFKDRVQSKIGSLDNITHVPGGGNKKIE
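Steps: dispense K18 P301L tau (15 uM plus 0.24 uM Alexa 594 tracer, final) in pH 7 sodium acetate; add compound; add heparin (20 uM final); incubate 6 hr, 37 C; add ThT (30 uM final); after 1 hr ambient, read FP.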
Coupling enz: counter-screen for Giardia aldolase inhibitors: coupling enzyme system; coupling enzyme system counterscreen, AmpLite Red fluorescence; activity change, negative = inhibition, % at 58.2 µM, hits read low; hit rate 0.67% among 290,000; AID 2472; in the data active means activity change below about -30%
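Compounds tested against the coupling enzymes alone at 57.5 uM final; readout was AmpLite Red fluorescence (525/598 nm) after 20 min at RT.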
G9a block: inhibitors of human histone lysine methyltransferase G9a; Potency, µM (top dose mostly 102 µM), for the others: at the top dose activity, negative = inhibition, hits mostly inhibitors; G9a H3K9 monomethylation, AlphaScreen, 2 h; Q96KQ7; hit rate 8.8% among 350,000; further: potency means the concentration at half of the fitted maximal effect; nearly all actives have a fitted effect of over 75% in size
Target sequence (Q96KQ7 913-1193 limits assumed): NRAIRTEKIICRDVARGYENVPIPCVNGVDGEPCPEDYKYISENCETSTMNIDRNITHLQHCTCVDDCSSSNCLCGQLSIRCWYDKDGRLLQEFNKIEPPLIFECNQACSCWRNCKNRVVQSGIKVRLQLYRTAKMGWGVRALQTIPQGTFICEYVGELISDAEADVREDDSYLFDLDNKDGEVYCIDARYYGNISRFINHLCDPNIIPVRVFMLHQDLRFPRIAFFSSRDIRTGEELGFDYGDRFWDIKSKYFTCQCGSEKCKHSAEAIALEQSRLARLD
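Signal arises when biotinylated H3K9 peptide, once monomethylated, bridges streptavidin donor and antibody-captured acceptor beads. Enzyme at 20 nM was preincubated 15 min with test compounds; peptide 500 nM and SAM 20 uM then reacted for 2 h.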
Tau fibril ThT: inhibitors of human tau fibril formation, thioflavin T binding. P10636. recombinant tau K18 P301L (four-repeat tau fragment), heparin-induced fibrillization, ThT fluorescence. Potency, µM (doses to about 57.4 µM), for inactives: at the highest dose activity, negative = inhibition, usual class: inhibitors. hit rate 2.1% among 270,000; further: potency means the concentration at half of the fitted maximal effect; nearly all actives have a fitted effect of over 55% in size
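Aggregation was driven by heparin (20 uM final) acting on recombinant tau […] bearing P301L in 100 mM sodium acetate pH 7; fibrils were detected with Thioflavin T.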
Starred values were filed as active, the others as inactive; ? = inconclusive; nt = no result given; [ ] = remark or other dose. Unless noted, the call rests on the fitted dose curve; in most records, active means well fitted curve in the direction sought with a large enough effect; inconclusive means small, poorly fitted or top-dose-only effect, or another doubt; inactive means no such curve, though single readings can be large; an effect the other way counts as inactive or inconclusive. Unless noted, on the % scale 0 is the no-effect control and ±100 the full control effect.

SMILES | Sfp PPTase inh | Tau fluor cs | Tau fibril FP | Coupling enz | G9a block | Tau fibril ThT
Cc1cc(Nc2cccc(C(F)(F)F)c2)nc2ccc(NC(=O)Cc3ccc(Cl)cc3)cc12 | nt | 7.9µM*[quencher] | ? | nt | 7%[59 µM] | ?
CCOc1ccc2nc(N3CCC(C(=O)Nc4ccccc4CC)CC3)sc2c1 | nt | -25% | 4% | nt | -4%[59 µM] | ?
CC1=NN(c2ccc(C(=O)OC(C)C)cc2)C(=O)/C1=C\C=C\c1ccco1 | ? | -6% | -4% | -1 | 4.5µM* | 3%
COc1ccc(CC(=O)N/N=C(\C)CC(=O)Nc2ccc3c(c2)OCCO3)cc1OC | 11% | nt | nt | -3 | 12% | nt
CC(C)c1ccccc1Oc1c(C(F)(F)F)oc2c(CN3CCN(C)CC3)c(O)ccc2c1=O | nt | -15% | -8% | nt | ? | -8%
CC(c1n[nH]c(=S)n1-c1ccc(F)cc1)N1CCCCC1 (centres undefined) | -2% | 3% | 4% | 4 | 35µM* | 1%
O=C(CN1CCN(S(=O)(=O)c2ccc(Br)s2)CC1)N1CCCCC1 | nt | nt | nt | nt | -10%[2.33 µM] | nt
COc1ccccc1N1CCN(/N=C/c2cccc(Cl)c2)CC1 | 0% | nt | nt | -2 | 18µM* | nt
CCCCc1n[nH]c(=S)n1Cc1ccccc1 | 9% | -3% | -3% | -1 | ? | -1%
CN(C)S(=O)(=O)c1ccc(/C(O)=C2/C(=O)C(=O)N(Cc3cccnc3)C2c2cccs2)cc1 (centres undefined) | -10% | -16% | 0% | 2 | 40µM* | -18%
S=c1[nH]nc(-c2cccs2)n1/N=C/c1cn(-c2ccccc2)nc1-c1ccccc1 | -1% | ? | -5% | 1 | 12%[59 µM] | ?
OC1CCN(Cc2ccc(OCc3ccccc3)cc2)CC1 | 13% | nt | nt | -1 | -10%[0.501 µM] | nt
COc1cccc(/C=N/NC(=O)c2ccc3nc[nH]c3c2)c1O | 30% | -25% | -13% | 1 | 14% | ?
CCCSc1nnc2n(-c3cccc(C)c3)c(=O)c3c4c(sc3n12)CCCC4 | nt | -8% | -3% | nt | -17%[59 µM] | -15%
CC1(C)Cc2c(C#N)c(NCc3ccco3)nc(-c3ccco3)c2CO1 | 3.5µM* | -8% | -6% | -3 | ? | ?
CN1C(=O)c2ccc(NC(=O)c3c(C(=O)O)cccc3[N+](=O)[O-])cc2C1=O | -8% | nt | nt | -1 | 40µM* | nt
COCCn1c(-c2ccc(OC)cc2)cnc1SCC(=O)Nc1ccc(OC)cc1OC | -7% | -22% | 5% | 2 | ? | ?
Cc1nc2c3cc(F)ccc3n(Cc3ccccc3F)c2s1 | 18µM* | ? | ? | -10 | -26%[59 µM] | ?
Cc1ccc(-n2c(-c3ccccc3)c[nH]c2=S)cc1 | -22% | -14% | 11% | -2 | 2.8µM* | -4%
CN(C)CCCN(C(=O)CCc1ccccc1)c1nc2c(F)cccc2s1 | -6% | 13% | 3% | 0 | ? | ?
COCCn1c(=O)c(-c2cc(F)cc(F)c2)nc2cnc(OC)nc21 | 13% | nt | nt | -2 | -2%[12.7 µM] | nt
CN1C(=O)NC(c2ccccc2[N+](=O)[O-])C2=C1CCCC2=O (centres undefined) | -28% | nt | nt | -9 | 45µM* | nt
Cc1cccc(C(=O)N/C(=C\c2ccc(C)o2)C(=O)O)c1 | 18% | -4% | -1% | -3 | ? | -13%
Cn1c(SCC(=O)NC2CCCC2)nc2c(c1=O)SCC2 | -4% | nt | nt | nt | 12% | nt
CCN(CC)CCCNC(=O)CN1N=C(c2ccccc2)CCC1=O | nt | -6% | 0% | nt | ? | -3%
SMILES | Sfp PPTase inh | Tau fluor cs | Tau fibril FP | Coupling enz | G9a block | Tau fibril ThT
Nc1ncnc(Sc2ccccc2)c1[N+](=O)[O-] | 6% | ? | -4% | 5 | -6%[59 µM] | ?
CCC1=C2CC[C@H]3C(=O)N(c4ccccc4)C(=O)[C@H]3[C@H]2[C@@]2(C)C(=O)N(Cc3ccccc3)C(=O)N2C1=O | -4% | 2% | 7% | -1 | nt | -7%
Cc1cc(C(=O)CSc2nncs2)c(C)n1Cc1ccco1 | -14% | -8% | 3% | -1 | ? | -13%
CN(CC(=O)Nc1ccccc1Sc1ccccc1)C1CCCCC1 | -18% | -16% | -9% | -1 | 96%[59 µM] | -23%
Cc1c(Cc2ccccc2)sc(NC(=O)C(C)(C)C)c1C(N)=O | 20µM* | ? | -21% | -7 | 14µM* | ?
C=C1c2cccc(C(F)(F)F)c2O[C@H](C(=O)OCC)[C@@H]1CCCCCC | 11% | -16%[81.3 µM] | -2%[81.3 µM] | -5 | 91% | -7%[81.4 µM]
Cc1nc(NS(=O)(=O)c2ccccc2)sc1NC(=O)OCCN(C)C | 20µM* | -10% | -4% | -1 | ? | ?
CCOc1cc(CNCc2cc(OC)cc(OC)c2)ccc1OC | -16% | nt | nt | -1 | 40µM* | nt
COc1ccc(NC(=O)C2CCCN(C(=O)Nc3ccc(F)cc3)C2)cc1 (centres undefined) | 6% | nt | nt | 0 | 20% | nt
COc1ccc(Nc2nc(-c3ccc(C)cc3)nc3ccccc23)c(OC)c1 | nt | 7.9µM*[quencher] | -1% | nt | 54%[59 µM] | ?
COc1ccc(O)c(/C=C2/SC(=S)N(Cc3ccccc3)C2=O)c1 | ? | nt | nt | 0 | 4.5µM* | nt
Cn1cccc1/C=C1\CCC/C(=C\c2cccn2C)C1=O | -23% | ? | 8% | -5 | ? | 5µM*
CC1CN(S(=O)(=O)c2ccc(C(=O)OCc3ccc(C#N)cc3)cc2)CC(C)O1 (centres undefined) | nt | nt | nt | nt | -6%[59 µM] | nt
CC[n+]1ccc(C[n+]2ccccc2)c2ccccc21 | 50µM* | -14% | ? | -32* | 1.6µM* | ?
Cc1ccc(/C=C2/N=C(c3ccccc3)NNC2=O)cc1 | 21% | -20% | -3% | 3 | 14µM* | ?
O=c1c2cn(Cc3ccc(F)cc3)c3ccccc3c-2nn1Cc1ccc(F)cc1 | -1% | nt | nt | 0 | 32µM* | nt
O=C(Nc1cccc(S(=O)(=O)Nc2ccc(Cl)cc2)c1)c1ccc(Cl)nc1 | 11% | ? | ? | -1 | 79µM* | -3%
